Source: PubChem
RORg inh = ROR gamma (mouse) transcription inhibition. AID 2551. Drosophila S2 Gal4-RORgamma UAS-luciferase reporter, 20 h. P51450. 310,000 compounds, 5.4% hits. Potency, µM (doses to about 53.6 µM), usual class: inhibitors; also: nearly all actives have a fitted effect of over 60% in size
Target sequence (P51450 whole entry, looked up, the tested form may be a part): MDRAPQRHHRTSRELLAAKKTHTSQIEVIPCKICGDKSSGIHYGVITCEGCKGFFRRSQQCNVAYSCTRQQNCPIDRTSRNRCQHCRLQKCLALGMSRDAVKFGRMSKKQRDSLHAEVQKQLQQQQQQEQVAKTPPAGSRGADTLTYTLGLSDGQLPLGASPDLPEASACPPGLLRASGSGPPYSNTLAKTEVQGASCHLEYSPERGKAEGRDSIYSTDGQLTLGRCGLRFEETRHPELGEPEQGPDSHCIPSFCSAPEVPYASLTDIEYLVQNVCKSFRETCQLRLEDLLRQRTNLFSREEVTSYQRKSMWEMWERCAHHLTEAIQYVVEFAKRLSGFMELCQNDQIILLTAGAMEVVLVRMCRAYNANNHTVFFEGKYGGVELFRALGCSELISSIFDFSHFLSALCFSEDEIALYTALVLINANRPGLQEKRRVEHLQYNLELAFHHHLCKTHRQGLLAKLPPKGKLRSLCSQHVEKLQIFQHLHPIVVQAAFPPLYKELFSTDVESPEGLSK
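Luciferase reporter read in Schneider cells carrying Gal4-RORγ (mouse) and UAS-Photinus luciferase; cells given compound 1 h before 700 uM copper sulfate induction, then incubated 20 h at ambient temperature.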
SW480 rerep = inducers of DNA re-replication in SW480 colon cancer cells | SW480 DNA re-replication, Hoechst DNA content imaging, 48 h | Potency, µM (top dose mostly 46.1 µM), most hits filed as activators | 340,000 compounds, 1.8% hits; also: nearly all actives have a fitted effect of over 55% in size
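Readout is total intensity of Hoechst-stained nuclei, excited at 405 nm and collected at 500-530 nm. Compound treatment lasted 48 hr at 37 C in 5% CO2 before staining.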
IL-1B inflam inh = inhibitors of inflammasome signaling (IL-1 beta secretion). THP-1 LPS/ATP IL-1B secretion, AlphaLISA, 16 h; stronger effect = lower value. activity change, % at 57.5 µM. 360,000 compounds, 4.7% hits; in the data active = activity change below about -50%; inconclusive = mostly about -30% to -49%
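THP-1 cells pretreated 1 hr with compounds (up to 57.5 uM final), then stimulated with LPS (250 ng/mL final) plus ATP (1.25 mM final); secreted IL-1B measured by AlphaLISA after 16 hr, decreased signal indicating inhibition.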
Gal4-VP16 FLuc = Gal4-VP16 reporter inhibition counter-screen; 310,000 compounds, 3.5% hits; Drosophila S2 Gal4-VP16 UAS-luciferase, luminescence, 20 h; Potency, µM (highest dose often 53.6 µM), hits mostly inhibitors;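 also: Gal4-VP16 expression switched on by copper sulfate through the metallothionein promoter; nearly all actives have a fitted effect of over 50% in size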
MCF10A rerep = induces DNA re-replication in MCF 10a normal breast cells | MCF 10A DNA re-replication, Hoechst nuclear intensity, 48 h | Potency, µM (top dose mostly 46.1 µM), most hits filed as activators | 350,000 compounds, 2.9% hits | AID 624296; also: nearly all actives have a fitted effect of over 50% in size
Hits are given with their value; i = inactive; ? = inconclusive; nt = no result given; [ ] = remark or other dose. Hits are enriched below; roughly 11% of the tested compounds scored in any of these assays. Unless noted, calls follow the shape of the dose curve; as a rule, active = well fitted curve in the direction sought with a large enough effect; inconclusive = small, poorly fitted or top-dose-only effect, or another doubt; inactive = no such curve, though single readings can be large; an effect the other way counts as inactive or inconclusive.

SMILES | RORg inh | SW480 rerep | IL-1B inflam inh | Gal4-VP16 FLuc | MCF10A rerep
CCN1CCN(c2ccc(S(=O)(=O)N3CCCCC3)cc2NC(=O)c2ccc(C)o2)CC1 | nt | i | i | nt | i
CCCCN(C)CCNC(=O)C(=O)c1c(C)[nH]c2ccccc12 | i | i | i | i | i
C=CCN1C(=O)/C(=c2\sc3nc(=O)c(Cc4ccccc4)nn3c2=O)c2ccccc21 | 11.2µM | i | i | ? | i
C/C(=C\C(=O)Nc1nccs1)c1ccccc1 | 8.9µM | i | i | 11µM | i
COc1ccccc1Oc1ccc2c(c1)C(=O)N(c1cccc(O)c1)C2=O | i | i | i | ? | ?
Nc1ncnc2c1ncn2[C@@H]1O[C@H](CNCc2ccccc2OCc2ccc(Cl)cc2Cl)[C@@H](O)[C@H]1O | nt | ? | ? | nt | i
O=C(CSC(=S)N1CCCC1)c1cc(Br)cc(Br)c1O | ? | 5.2µM | i | ? | i
CN(C)S(=O)(=O)c1cccc(NC(=O)CC23CC4CC(CC(C4)C2)C3)c1 | ? | i | i | i | i
c1csc(-c2noc(COc3ccc4c(c3)CCCC4)n2)c1 | ? | i | i | i | 15µM
CCc1c2c(nc3cccc(OC)c13)OC(CC)C2 (stereo unspecified) | i | nt | nt | i | nt
COc1cc(C(=O)NNC(=O)c2cc(-c3ccccc3)n[nH]2)cc(OC)c1C | nt | i | -64 | nt | i
CCOC(=O)c1c(NC(=O)COC(=O)c2cccnc2OCC)sc(C(=O)N(CC)CC)c1C | nt | i | -60.1 | nt | i
O=c1[nH]c(=S)[nH]c2c1C(c1ccc(F)cc1)OC(CCOCc1ccccc1)C2 (stereo unspecified) | nt | nt | i | nt | nt
N#Cc1ccc(C(C(=O)NC2CCCCC2)n2c(=O)c(-c3ccccc3)nc3ccccc32)cc1 (stereo unspecified) | nt | nt | i | nt | nt
COc1cc2oc3ccc(C#Cc4ccc(N)cc4)cc3c(=O)c2cc1OC | nt | i | i | nt | 23µM
COc1ccc(-c2nnc(SCC(=O)Nc3cccc(Cl)c3)o2)cc1 | i | i | i | ? | ?
CCOC(=O)c1cc(-c2cccnc2)nn1-c1ccccc1 | i | i | -97.9 | i | i
CCN(CC)CCN1C(=O)/C(=C\c2ccc(Cl)c([N+](=O)[O-])c2)SC1=Nc1ccc(OC)cc1 | ? | 3.7µM | -99 | ? | ?
COc1ccc(C)cc1C1=Nc2ccccc2C1(C)C | 12.6µM | i | i | ? | i
COCC(C)N=C1NN=C(c2cc(C)n(Cc3ccccc3Cl)c2C)CS1 (stereo unspecified) | i | i | ? | i | i
CN(C)S(=O)(=O)c1ccc(NC(=S)NC(=O)c2cccs2)cc1 | 8.91µM | i | i | i | i
Cc1ccc(-c2csc(NC(=O)CSc3nc4ccccc4c(=O)n3CCCN(C)C)n2)cc1 | ? | ? | -97 | ? | ?
O=c1ccc2ccccc2c2ccccc12 | nt | nt | -115 | nt | nt
Cc1ccc(OCC(=O)N/N=C/c2cn(C)c3ccccc23)cc1 | i | i | i | i | ?
CSc1ncnc2c1ncn2CCCNCc1ccc(C)o1 | nt | nt | i | nt | nt
SMILES | RORg inh | SW480 rerep | IL-1B inflam inh | Gal4-VP16 FLuc | MCF10A rerep
CCN(CC)c1ccc(/C=N/n2c(-c3ccccc3Br)n[nH]c2=S)cc1 | 1µM | i | -67 | i | i
O=C(Nc1ccccc1)Nc1cccn(Cc2c(F)cccc2Cl)c1=O | ? | i | -61 | i | ?
COc1ccc(Cl)cc1NC(=O)CN(C)C(=O)CCNC(=O)c1ccccc1OC | nt | i | i | nt | i
CCOc1ccc(N2C(=O)CC(/C=C3/N(C)c4ccccc4C3(C)C)C2=O)cc1 (stereo unspecified) | i | i | i | i | i
COc1ccc(-c2nc3c(C(=O)NCCN(C)C)cccc3c3ccccc23)cc1 | nt | ? | -99.9 | nt | ?
COc1ccc(CCn2c(C3CCCCC3)nc3c(c(=O)c4ccccc4n3C)c2=O)cc1 | i | i | i | i | 3.66µM
CCOc1cc(CNn2cn[nH]c2=S)cc(Cl)c1OCc1ccccc1F | 7.94µM | ? | i | 6.31µM | i
O=S(=O)(N1CCCCC1)N1CCN(CC(O)COc2ccc3cc(Br)ccc3c2)CC1 (stereo unspecified) | i | i | -52 | i | i
Cn1cc(CNCCCn2ncc3ccccc32)c(-c2ccccc2F)n1 | i | i | i | i | i
O=C1C2C(c3ccccc3)=NN(c3ccccc3)C2C(=O)N1c1ccccc1 (stereo unspecified) | i | i | i | i | ?
CC(C(=O)O)n1nc(-c2ccccc2)c2ccccc21 (stereo unspecified) | i | ? | i | i | i
CC1C(O)=C(c2ccccc2)P(=O)(Cc2ccccc2)C1C (stereo unspecified) | nt | nt | i | nt | nt
CC1(C)C[C@H](O)[C@]2(CO)[C@H](O)C[C@]3(C)C(=CCC4[C@@]5(C)CC[C@H](O)C(C)(C)C5CC[C@]43C)[C@@H]2C1 (stereo partly specified) | nt | i | i | nt | ?
CCOC(=O)C1=CCN(S(=O)(=O)c2ccc(F)cc2)C1c1ccc(Cl)c(Cl)c1 (stereo unspecified) | nt | nt | i | nt | nt
CCOC(=O)CSc1ccc2ccccc2n1 | i | i | i | i | i
Oc1ccc(NCc2ccccc2OCc2ccccc2F)cc1 | 13µM | ? | i | 16µM | ?
CCNC(=S)Nc1ccc(OCc2nc3ccccc3s2)cc1 | 12.6µM | i[9.22 µM] | i | 15.8µM | i
COc1ccc(-c2nc3c(c4c2CC(C)OC4)CN(CCC(C)C)CC3)cc1 (stereo unspecified) | i[10 µM] | nt | nt | i[10 µM] | nt
CCOC(=O)C1=C(C)N(c2ccccc2)C(=O)/C1=C\c1cccs1 | i | i | ? | i | i
Cc1ccc(S(=O)(=O)N(C)C)cc1NC(=S)N(CCC#N)Cc1cccnc1 | i | i | i | ? | i
CC(O)CCC(=O)NNC1CC(=O)N(c2ccccc2)C1=O (stereo unspecified) | i | i | i | i | i
CCOC(=O)C1(C)CCCN1C(=O)c1ccccc1F (stereo unspecified) | nt | nt | i | nt | nt
COc1cc(NC(=O)c2cccc3c2C(=O)N(Cc2cccnc2)C3)cc(OC)c1OC | i | i | -56 | i | i
N#CC(c1cccc(Cl)c1)c1ccc2c(C(F)(F)F)cc(C(F)(F)F)nc2n1 (stereo unspecified) | 5µM | ? | -105 | 4µM | ?
Cc1ccc[n+](C(C)C(=O)Nc2ccc(C)c(C)c2)c1 (stereo unspecified) | i | i | i | i | 0.231µM
SMILES | RORg inh | SW480 rerep | IL-1B inflam inh | Gal4-VP16 FLuc | MCF10A rerep
O=Cc1ccc(C(=O)OCC(=O)NC(=O)Nc2ccccc2F)cc1 | nt | i | i | nt | i
CCOc1cc(CN2CCCC(C(=O)c3cccc(C(F)(F)F)c3)C2)ccc1O (stereo unspecified) | i | i | i | i | ?
Cc1cn(CC(=O)NCCCn2ccnc2)c(=O)[nH]c1=O | nt | i | i | nt | i
COc1ccc2oc(-c3ccccc3[N+](=O)[O-])cc(=O)c2c1 | i | 8.2µM | i | i | 6.51µM
Cc1ccc(C(=O)CC(=O)c2cc(Cl)ccc2O)cc1 | ? | ? | i | 10µM | ?
COc1ccc(C)cc1S(=O)(=O)N1CCCC(C(=O)N2CCN(c3ccccc3)CC2)C1 (stereo unspecified) | ? | i | i | i | i
C/C=C(\C)C(=O)N1CC2(CC(c3cccc(NC(=O)COc4ccc(Cl)cc4)c3)=NO2)C[C@@H]1C(N)=O (stereo partly specified) | i | i | i | i | i
